# According to the supplement of paper PMC10646978:
# ± gives the standard deviation.
# What was measured:
# Conditions in all cases: modulator concentration 10 µM
# [1] = system: RAW-Dual (murine macrophage reporter line); test: NF-kB reporter (SEAP) activity fold change vs agonist alone; higher = enhanced NF-kB activity
# In short: (§1)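 In 384-well plates holding 50 000 RAW-Dual murine macrophage reporter cells per well, compound at 10 μM final was pre-incubated for 1 hour at 37 °C, after which a PRR agonist was added overnight. Supernatant SEAP read with QUANTI-Blue at 620 nm absorbance reported NF-κB, and Lucia luciferase read with QUANTI-Luc luminescence reported IRF. Fold change values come from dividing each reporter signal by the mean of agonist-only control wells on the same plate, averaged over replicate plates with propagated errors.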
# [2] = system: RAW-Dual (murine macrophage reporter line); test: IRF reporter (Lucia luciferase) activity fold change vs agonist alone; higher = enhanced IRF activity
# In short: as §1
# [3] = system: RAW-Dual (murine macrophage reporter line); test: viability score (confluency relative to resting cells, overnight) (fraction); higher = more viable, active = viable (0.7 or more)
# In short: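 Confluency was the readout: RAW-Dual macrophages were imaged with IncuCyte after an overnight exposure to compound at 10 μM final. IncuCyte software produced two masks over all imaged wells. The viability score expresses confluency against resting cells, and both masks had to exceed 70% of resting cells for a compound to meet the cutoff.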
# [4] = agonist: CpG ODN 1826 0.5 ug/mL
Compound,"NF-kB reporter [1, 4]",NF-kB reporter ([1]; agonist: LPS 0.1 ug/mL),NF-kB reporter ([1]; agonist: MPLA […]),IRF reporter ([2]; agonist: 3'3'-cGAMP 10 ug/mL),IRF reporter ([2]; agonist: LPS 0.1 ug/mL),IRF reporter ([2]; agonist: MPLA […]),viability score [3]
CCOC(=O)C1=C(COCCN)NC(C)=C(C(=O)OC)C1c1ccccc1Cl.O=S(=O)(O)c1ccccc1 (configuration not stated),0.921 ± 0.14,1.33 ± 0.18,3.73 ± 0.3,0.449 ± 0.058,1.55 ± 0.2,5.89 ± 1.2,0.0981 (inactive)
Cc1ccc(S(=O)(=O)N2CCC2)cc1,1.03 ± 0.11,0.756 ± 0.097,1.07 ± 0.1,1.02 ± 0.047,1.37 ± 0.22,1.51 ± 0.39,1.02 (active)
COc1ccc(-c2nc3cc(C4=NNC(=O)CC4C)ccc3[nH]2)cc1 (configuration not stated),2.4 ± 0.37,1.37 ± 0.23,1.14 ± 0.073,0.164 ± 0.057,1.07 ± 0.25,1.33 ± 0.12,0.775 (active)
CC(=NNC(N)=S)C1=CC(C)(C)CCC1,0.744 ± 0.061,0.985 ± 0.062,1.06 ± 0.13,0.462 ± 0.012,1.17 ± 0.19,0.978 ± 0.2,1.01 (active)
Cc1ccc(Nc2nccc(N(C)c3ccc4c(C)n(C)nc4c3)n2)cc1S(N)(=O)=O,0.71 ± 0.11,1.84 ± 0.36,2.52 ± 0.16,0.146 ± 0.014,0.835 ± 0.15,1.18 ± 0.14,0.78 (active)
O=C(Nc1nc(CC(=O)N2CCc3ccccc3C2)cs1)c1ccc(Cl)cc1,1.05 ± 0.054,1.13 ± 0.09,0.845 ± 0.047,1.01 ± 0.056,1.16 ± 0.11,1.21 ± 0.15,1.01 (active)
CSc1nc(C(C)(C)C)cc(C(F)(F)F)c1C#N,0.738 ± 0.061,0.955 ± 0.15,1.12 ± 0.049,0.998 ± 0.05,0.855 ± 0.12,0.923 ± 0.26,0.996 (active)
CCOc1ccc(-c2nc3c(c(C)nn3-c3ccccc3)c3cc(OC)c(OC)cc23)cc1,0.812 ± 0.063,0.934 ± 0.089,1.05 ± 0.095,0.948 ± 0.043,1.29 ± 0.075,1.48 ± 0.14,1 (active)
Fc1ccc(Nc2nc(NN=Cc3ccc(Cl)cc3)nc(N3CCCCC3)n2)cc1,1.02 ± 0.087,0.949 ± 0.13,1.01 ± 0.1,1 ± 0.032,1.14 ± 0.12,1.24 ± 0.2,1.05 (active)
CC(COc1ccccc1)N(CCCl)Cc1ccccc1.Cl (configuration not stated),0.328 ± 0.025,0.177 ± 0.015,0.355 ± 0.012,0.053 ± 0.0051,0.0504 ± 0.0018,0.0594 ± 0.011,0.186 (inactive)
O=C(C=Cc1ccccc1)NC(NC(=S)Nc1cccc(O)c1)C(Cl)(Cl)Cl (configuration not stated),0.835 ± 0.074,0.803 ± 0.1,0.972 ± 0.099,0.737 ± 0.024,1.25 ± 0.23,1.3 ± 0.28,1.03 (active)
COc1cccc(S(=O)(=O)N2CCCC(c3nnc(C(F)(F)F)o3)C2)c1 (configuration not stated),0.892 ± 0.039,1.08 ± 0.09,1.03 ± 0.06,0.885 ± 0.041,1.11 ± 0.27,1.3 ± 0.36,1.02 (active)
CCC(=O)Nc1cccc(NC(=O)c2ccc(F)cc2)c1,0.852 ± 0.066,0.906 ± 0.12,0.977 ± 0.092,0.99 ± 0.05,1.32 ± 0.092,1.39 ± 0.17,0.997 (active)
Cc1ccc(-c2cc(-c3ccccc3)nc(NN=Cc3ccc(O)cc3)n2)cc1,0.952 ± 0.12,1.3 ± 0.14,1.7 ± 0.17,0.228 ± 0.026,0.942 ± 0.12,0.949 ± 0.12,0.923 (active)
O=C(NCCN1CCOCC1)c1cc2nc(-c3ccccc3)cc(C(F)(F)F)n2n1,0.898 ± 0.078,1.06 ± 0.091,0.933 ± 0.061,0.607 ± 0.033,1.09 ± 0.098,1.01 ± 0.09,1 (active)
OCCN1CCN(CC/C=C2/c3ccccc3Sc3ccc(Cl)cc32)CC1 [Prestw-998],0.395 ± 0.067,0.914 ± 0.093,1.36 ± 0.26,0.303 ± 0.008,1.85 ± 0.3,2.43 ± 0.28,0.624 (inactive)
COCC(=O)Nc1c(C(=O)Nc2ccc(OC(F)(F)F)cc2)oc2ccccc12,1.26 ± 0.1,1.24 ± 0.098,1.22 ± 0.11,1.58 ± 0.085,1.84 ± 0.17,1.85 ± 0.38,0.922 (active)
O=C(O)c1cc(O)ccc1O,0.972 ± 0.11,1.03 ± 0.055,0.977 ± 0.023,1.03 ± 0.078,0.969 ± 0.032,0.932 ± 0.11,0.996 (active)
O=C(Nc1c(Cl)cncc1Cl)c1ccc(OC(F)F)c(OCC2CC2)c1,2.48 ± 0.36,1.99 ± 0.17,1.44 ± 0.1,0.804 ± 0.025,0.908 ± 0.094,1.24 ± 0.22,0.968 (active)
CCN(CC)Cc1ccc(Nc2ccnc3cc(Cl)ccc23)cc1O.Cl.Cl,0.998 ± 0.1,0.874 ± 0.065,0.908 ± 0.085,0.988 ± 0.055,1.09 ± 0.19,1.04 ± 0.16,1.04 (active)
CCN(CC)CCOC(=O)c1ccc(N)cc1.Cl,1.29 ± 0.2,1.08 ± 0.26,1.89 ± 0.82,0.923 ± 0.039,1.22 ± 0.43,1.16 ± 0.13,0.996 (active)
CC(C)Sc1ccc(CC(=O)NC2CCN(c3cc4c(nn3)CCCC4)CC2)cc1,0.556 ± 0.041,1.19 ± 0.11,1.02 ± 0.076,0.847 ± 0.04,1.26 ± 0.27,1.51 ± 0.47,0.973 (active)
CCCN(CCC)C(=O)C1=Cc2ccc(-c3ccc(C(=O)N4CCCC4)cc3)cc2N=C(N)C1,0.432 ± 0.022,1.08 ± 0.17,1.12 ± 0.11,0.724 ± 0.034,1.29 ± 0.29,1.58 ± 0.49,0.957 (active)
Br.NC(=O)C(c1ccccc1)(c1ccccc1)[C@@H]1CCN(CCc2ccc3c(c2)CCO3)C1,0.471 ± 0.18,1.25 ± 0.27,1.53 ± 0.37,0.485 ± 0.015,1.15 ± 0.41,1.41 ± 0.22,0.975 (active)
c1ccc(CN2CCN(c3cc(-c4cccnc4)n[nH]3)CC2)cc1,0.805 ± 0.043,1.06 ± 0.096,1.21 ± 0.092,1.09 ± 0.051,1.37 ± 0.31,1.56 ± 0.59,0.98 (active)
COc1cc2nc(N(C)CCCNC(=O)C3CCCO3)nc(N)c2cc1OC.Cl (configuration not stated),0.585 ± 0.096,0.838 ± 0.14,0.958 ± 0.056,0.382 ± 0.26,0.996 ± 0.22,1.09 ± 0.2,0.996 (active)
